Assay outcomes (PubChem)
BioA inh: BioA (M. tuberculosis) enzyme inhibition. purified M. tuberculosis BioA enzyme, plate reader. inhibition, % at 9.99 µM. hit rate 0.096% among 360,000; in the data active means inhibition above about 40%
TcdB inh: TcdB glycohydrolase inhibition | P18177 | TcdB glycohydrolase enzymatic assay, plate reader | inhibition, % at 9.99 µM | hit rate 0.24% among 350,000 | AID 652162; in the data active means inhibition above about 10%
Yp Topo-I inh: blocks Yersinia pestis topoisomerase I activity | Y. pestis Topo-I cleavage product accumulation, plate reader | activity, % at 10 µM | hit rate 0.064% among 360,000 | AID 504884; in the data active means activity above about 50%, passing the limit was not always enough
PrP 5UTR inh: suppresses PrP 5' UTR mRNA reporter expression; inhibition, % (no concentration beside the values); cell-based PrP 5' UTR mRNA reporter, plate reader; hit rate 0.35% among 340,000; in the data active means inhibition above about 52%; further: 0 = median of the neutral control wells
PrP UTR cherry: prion 5' UTR mRNA inhibition, cherry-pick retest | cell-based prion protein 5' UTR reporter, plate reader | inhibition, % at 2.5 µM | hit rate 48% among 1,100 | shares compounds with PrP 5UTR inh | AID 504592; in the data active means inhibition above about 54%
An asterisk follows results filed as active. In the library only some 0.53% were active in any assay of this set; here they are far more common.

C[C@]12CCC3C(CCC4=CC(O)CC[C@@]43/C=N/O)C1(O)CCC2C1=CC(=O)OC1 (some centres not stated) was read as TcdB inh -1.8, Yp Topo-I inh 1.2, PrP 5UTR inh 79.7* and PrP UTR cherry 70.2*.
`O=C(CN1C(=O)c2ccccc2S1(=O)=O)c1ccccc1Cl` gave BioA inh 0.8, TcdB inh 0.6, Yp Topo-I inh 6.2, PrP 5UTR inh 69.0* and PrP UTR cherry 70.5*.
For Fc1ccc(-n2nnc(-c3cnc4ccccc4c3)n2)cc1 the results were BioA inh -1.5, TcdB inh 0.6, Yp Topo-I inh 3.8, PrP 5UTR inh 71.5* and PrP UTR cherry 53.6*.
CN(C)C=Nc1nc2ccccc2nc1N1CCCC1 was read as TcdB inh 1.4, Yp Topo-I inh -1.3, PrP 5UTR inh 54.2* and PrP UTR cherry -3.1.
Cc1ccc(S(=O)(=O)CC(=O)Nc2ccc(S(=O)(=O)Nc3ccccn3)cc2)cc1 was read as TcdB inh 0.6, Yp Topo-I inh 1.6, PrP 5UTR inh 80.2* and PrP UTR cherry -19.6.
`CCCCN=C(C)C1=C(O)CSC1=O` gave BioA inh -1.3, Yp Topo-I inh 3.9, PrP 5UTR inh 77.7* and PrP UTR cherry -1.2.
For COc1ccc(C2c3c(-c4ccccc4O)n[nH]c3C(=O)N2Cc2ccco2)cc1OC (configuration not stated) the results were TcdB inh 0.3, Yp Topo-I inh -1.2 and PrP 5UTR inh 1.7.
Screening CC1CCCC=CC2CC(OC(=O)CN(C)C)CC2C(O)C=CC(=O)O1 (configuration not stated) returned TcdB inh 1.4, Yp Topo-I inh 7.4, PrP 5UTR inh 80.6* and PrP UTR cherry 90.3*.
Cc1c(C(=O)N/N=C/c2ccc(Cl)cc2)[nH]c2ccc(Cl)cc12 was read as TcdB inh 0.9, Yp Topo-I inh 3.7, PrP 5UTR inh 61.2* and PrP UTR cherry 78.2*.
Screening C=CCN=C1NN=C(c2ccc3c(c2)OCCO3)CS1 returned BioA inh -0.4, TcdB inh 0.8, Yp Topo-I inh -11.4, PrP 5UTR inh 59.3* and PrP UTR cherry 79.3*.
`C=C(C)n1c(=O)n(Cc2ccc(C)cc2)c2ccccc21` gave BioA inh 0.0, TcdB inh -0.7, Yp Topo-I inh 25.1 and PrP 5UTR inh -17.3.
Screening Fc1ccc(-n2nnc(-c3cccnc3)n2)cc1 returned BioA inh 2.7, TcdB inh -5.7, Yp Topo-I inh 5.6 and PrP 5UTR inh -45.4.
`O=C(Nc1c(-c2cccs2)nc2ccccn12)c1ccccc1F` gave TcdB inh 1.6, Yp Topo-I inh 3.7, PrP 5UTR inh 82.1* and PrP UTR cherry -25.2.
`CO[C@@H]1CN(C)C(=O)c2ccc(NC(=O)Nc3ccccc3F)cc2OC[C@@H](C)N(C(C)=O)C[C@H]1C` gave TcdB inh -0.2.
Screening COc1ccc(NC(=O)N[C@@H]2CC[C@H](CCNS(=O)(=O)c3ccccc3F)O[C@@H]2CO)cc1 returned BioA inh -1.9 and TcdB inh 0.8.
`CC[C@]12c3[nH]c4ccccc4c3CCN1C(=O)C(CC(=O)NCCc1ccccn1)C[C@@H]2C(=O)N1CCN(C(=O)c2ccco2)CC1` (some centres not stated) gave BioA inh 0.2, TcdB inh 2.7, Yp Topo-I inh 17.3, PrP 5UTR inh 66.9* and PrP UTR cherry -17.9.
`CCCCNC(=O)CCCCn1c(=S)[nH]c2c([nH]c3ccc(OC)cc32)c1=O` gave TcdB inh 1.2, Yp Topo-I inh -1.1 and PrP 5UTR inh -46.8.
CN1c2ccc(-c3cccc(C#N)c3)cc2[C@@H]2[C@@H](CCN2C(=O)CC2CC2)[C@H]1CO was read as BioA inh 14.5.
COc1cc2c3cc1Oc1cc(ccc1O)C[C@@H]1c4c(cc(OC)c(O)c4Oc4ccc(cc4)C[C@H]3N(C)CC2)CCN1C was read as BioA inh 0.7, TcdB inh -9.3, Yp Topo-I inh -1.4 and PrP 5UTR inh -4.1.
For COC(=O)Nc1ccc(S(=O)(=O)N2CCCCC2C(=O)NCc2ccco2)cc1 (configuration not stated) the results were Yp Topo-I inh -1.3, PrP 5UTR inh 89.2* and PrP UTR cherry 26.7.
COC(=O)c1c(NC(=O)c2ccc([N+](=O)[O-])o2)sc2c1CCN(C(C)C)C2 was read as BioA inh -2.8, TcdB inh 1.4, Yp Topo-I inh -12.9, PrP 5UTR inh 65.8* and PrP UTR cherry 97.4*.
For O=C(O)CSc1nnc(-c2ccc3c(c2)OCO3)o1 the results were BioA inh -0.7, Yp Topo-I inh 3.3 and PrP 5UTR inh -6.9.
CCOc1ccc(NC(=O)c2cc(S(=O)(=O)N3CCOCC3)cs2)cc1 was read as BioA inh -0.8, TcdB inh 2.2, Yp Topo-I inh -0.3 and PrP 5UTR inh -2.3.
For CC(C)OC(=O)c1sc2nc(-c3ccccc3)ccc2c1N the results were BioA inh 0.7, TcdB inh 1.5, Yp Topo-I inh 6.9, PrP 5UTR inh 54.1* and PrP UTR cherry 20.2.
`C[C@H]1CN([C@@H](C)CO)C(=O)c2cc(C#CCN(C)C)cnc2O[C@H]1CN(C)C(=O)NC1CCCCC1` gave BioA inh 0.5 and TcdB inh 0.3.
COc1ccc(OC)c(-c2nnc3n2N=C(c2ccc(OC)c(OC4CCOC4)c2)CS3)c1 (configuration not stated) was read as BioA inh 4.4, TcdB inh -3.5, Yp Topo-I inh 7.7, PrP 5UTR inh 71.7* and PrP UTR cherry 81.2*.
For CCOC(=O)Cn1c(S(=O)(=O)Cc2cccc(F)c2)nc(-c2ccccc2)c1-c1ccccc1 the results were BioA inh -1.5, Yp Topo-I inh 3.1 and PrP 5UTR inh -17.6.
For N#C[C@@H]1[C@H](c2ccccc2)[C@H](CO)N1C(=O)Nc1cccc(F)c1 the results were BioA inh 29.2 and TcdB inh -1.3.
Screening CC[C@H](C)NC(=O)CCCCCn1c(=S)[nH]c2c([nH]c3ccc(OC)cc32)c1=O returned TcdB inh 0.7, Yp Topo-I inh -4.5, PrP 5UTR inh 66.2* and PrP UTR cherry -15.1.
`COc1ccc(S(=O)(=O)Nc2ccc3c(c2)C(=O)N([C@@H](C)CO)C[C@H](C)[C@@H](CN(C)C(=O)CCC(F)(F)F)OCCCC[C@H](C)O3)cc1` gave BioA inh 1.4 and TcdB inh 0.6.
O=c1[nH]c2ccc(S(=O)(=O)N3CCCCC3)cc2o1 was read as BioA inh -0.9, TcdB inh -0.1, Yp Topo-I inh 3.6 and PrP 5UTR inh 0.5.
For Cc1nc2c(-c3ccccc3)cnn2c(N)c1-c1ccccc1 the results were BioA inh -2.1, TcdB inh 0.1, Yp Topo-I inh -9.4, PrP 5UTR inh 64.7* and PrP UTR cherry 10.2.
Screening Cc1cc(C)c2c(N)c(C(=O)Nc3ncc(C)s3)sc2n1 returned BioA inh 6.8, Yp Topo-I inh 1.2, PrP 5UTR inh 89.2* and PrP UTR cherry 83.6*.
`O=C(N/N=C/c1cccs1)c1n[nH]c2c1CCCC2` gave BioA inh -2.6, TcdB inh -0.1, Yp Topo-I inh -3.9 and PrP 5UTR inh 38.4.
